Screens as filed in PubChem BioAssay.
Rows were chosen to be rich in hits. Some 3.7% of all compounds tested hit in one or more screens of this group.
A549 tox: kills or reduces viability of A549 cells in Nrf2 counter-screen; A549 ARE-Fluc cells, CellTiter-Fluor viability, 18-24 h; Potency, µM (series often up to 46 µM), for the others: at the top dose activity change, negative = cytotoxicity, most hits filed as inhibitors; hit rate 0.16% among 390,000; AID 504648; note: % is set by controls: 0 for no effect and ±100 for the full control effect
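Cytotoxicity counterscreen: CellTiter-Fluor fluorescence was measured in A549 ARE_Fluc cells after 18-24 h of compound exposure in a concentration series. The subsequent BugLite luminescent read reports ARE-luciferase activity.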
Nrf2 ARE act: activates Nrf2 signaling | hit rate 0.31% among 410,000 | AREc32 ARE-luciferase reporter (MCF7-derived line), luminescence, 24 h | Potency, µM (top dose mostly 46.1 µM), for inactives: at the highest dose activation, hits mostly activators; note: % of control where 0% means no effect; nearly all actives have a fitted effect of over 65% in size
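Cells of the AREc32 ARE-luciferase line are plated in OPTI-MEM containing 5% FBS and left overnight at 37 deg C. Compounds are pinned in, incubation continues 24 hr, and firefly luciferase signal is then measured.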
ELG1 DNA repair: inhibitors of ELG1-dependent DNA repair in HEK293T cells | HEK293T ELG1-luciferase reporter, luminescence, 16 h; DNA damage induced by 5-fluorouridine | Potency, µM (top dose mostly 46.1 µM), for inactives: top-dose activity change, negative = inhibition, most hits filed as inhibitors | hit rate 2.3% among 330,000; note: % is set by controls: 0 for no effect and ±100 for the full control effect; nearly all actives have a fitted effect of over 55% in size
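Cells (2,000 per well) received 5-fluorouridine plus test compound or DMSO and were incubated 16 hr at 37 °C, 5% CO2. Luciferase activity was read by luminescence 30 min after ONE-Glo addition; signal suppression marked inhibition of damage-induced ELG1 function.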
Nrf2 block: blocks Nrf2 signaling | hit rate 2.1% among 360,000 | A549 ARE-Fluc reporter, luciferase luminescence, 18-24 h | Potency, µM (doses to about 46 µM), inactives show top-dose activity change, negative = inhibition, most hits filed as inhibitors | AID 504444; note: % is set by controls: 0 for no effect and ±100 for the full control effect; nearly all actives have a fitted effect of over 60% in size
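Nrf2 activity is the BugLite luminescence, read 15 min after reagent at room temperature, following CellTiter-Fluor cytotoxicity readout (30 min, 37C). Compound titrations were applied for 18-24 h to 5000 A549 ARE_Fluc cells/well in 5% FBS OPTI-MEM.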
An asterisk follows results filed as active; ? = inconclusive; · = no result shown; ! = a repeat was not active; [ ] = remark or other dose. Calls come from the whole dose curve; as a rule, active = well fitted curve in the direction sought with a large enough effect; inconclusive = small, poorly fitted or top-dose-only effect, or another doubt; inactive = no such curve, though single readings can be large; an effect the other way counts as inactive or inconclusive. Potency is the fitted concentration of half-maximal effect.

SMILES	A549 tox	Nrf2 ARE act	ELG1 DNA repair	Nrf2 block
O=C(CCCn1c(=S)[nH]c2cc3c(cc2c1=O)OCO3)N1CCN(c2ccc(Cl)cc2)CC1	-29%	-1%	23µM*	?
O=C(NCCN1CCOCC1)c1ccc(Cl)c(S(=O)(=O)N2CCOCC2)c1	3%	-1%	-5%	14%
O=C(CSc1nc2ccccc2n1S(=O)(=O)c1cccc([N+](=O)[O-])c1)NCCc1ccccc1	?	0%	?	18µM*
CCOC(=O)c1cnc(SCc2nc(N)nc(Nc3ccccc3OC)n2)nc1N	·	·	-4%	·
CC(C)(C)OC(=O)NCCCCCNC(=O)c1[nH]cnc1C(=O)Nc1cccc(Cl)c1	?	0%	?	21µM*
CN(Cc1ccc(F)cc1)C(=O)c1cccc(S(=O)(=O)N2CCN(c3ccc(F)cc3)CC2)c1	-16%	0%	?	18µM*
Cc1ccc(N2C(=O)CCC2=O)c(C)c1	3%	0%	·	6%
COc1cccc(NC(=O)c2ccnc(N3CCC(C(=O)NCc4ccccc4OC)CC3)c2)c1	-1%	0%	-1%	7%
COc1ccc(Cl)cc1C(=O)O/N=C(\N)c1ccc(Cl)cc1	4%	7.9µM*	?	?
Cc1cc(F)ccc1NC(=O)CCS(=O)(=O)c1ccc2c(c1)CC(C)N2C(=O)C1CC1 (stereo not given)	-3%	0%	·	-26%
COc1cc(C(=O)OCc2ccc(C)cc2)cc(NC(=O)c2cccs2)c1OC	0%	-1%	21µM*	?
CCCn1c(SCC(=O)Nc2sc(C)c(C)c2C#N)nnc1C(C)C	2%	-1%	21µM*	?
COc1ccccc1C(C[N+](=O)[O-])c1c(N)n(C)c(=O)n(C)c1=O (stereo not given)	?	?	?	12µM*
CCOC(=O)C1(CCCc2ccccc2)CCN(C(=O)c2cnc(C)cn2)CC1	3%	0%	16µM*	-2%
CC(C)CC(=O)Nc1nnc(S(=O)(=O)N(CC(C)C)c2ccccc2)s1	16%	0%	·	?
CCc1ccc(NC(=O)N(Cc2c[nH]c3ccccc23)C2CCCCC2)cc1	9%	10%	·	?
O=C(NNC(=O)c1ccncc1)Nc1ccc(N=Nc2ccccc2)cc1	-13%	3%	·	10%
N#Cc1c(-c2ccccc2)cc(-c2ccccc2)nc1SCC(O)CS(=O)(=O)Cc1ccccc1 (stereo not given)	-8%	5%	·	-9%
O=C(CCC1CCCN(C(=O)COc2ccccc2)C1)N1CCN(c2ccccn2)CC1 (stereo not given)	-11%	1%	21µM*	?
CCCSc1ncnc2c1c(-c1ccccc1)cn2-c1ccccc1OC	22%	4%	·	9%[9.27 µM]
COc1cccc(Nc2nnc(SCC(=O)Nc3sccc3C(N)=O)s2)c1	10%	3%	15µM*	-11%
O=C(Nc1ccccn1)c1csc2c1CCCC2	11%	5µM*	?	?
Cn1nnnc1Sc1ncnc2scc(-c3ccccc3C#N)c12	-8%	·	·	?
C=Cc1ccc(Cn2c(C(=O)O)c(CNCc3ccc(F)cc3)c3ccc(C)cc32)cc1	?	-2%	·	-2%
O=C(COc1ccc2ccccc2c1)Nc1ccc(Cc2ccncc2)cc1	-27%	0%	-27%	15µM*
SMILES	A549 tox	Nrf2 ARE act	ELG1 DNA repair	Nrf2 block
COc1cccc(NC(=O)c2ccccc2Oc2ccccc2)c1	1%	1%	4%	-25%
CC1=NN(C(C#N)c2c(C)nn(Cc3ccccc3)c2C)C(C)(C)C1 (stereo not given)	1%	4%	-3%	6%
Cc1cccc(OCC(=O)Nc2ccncc2)c1C	-7%	0%	-6%	7.3µM*
CC(C)C[C@H]1CN(CCCC[C@H]2CNC(=O)C(=O)N2Cc2ccccc2)C(=O)C(=O)N1CCC1CCCCC1	·	0%	·	·
CCCn1c(O)c(N=NC(=O)c2ccco2)c2ccccc21	-3%	15%	?	-28%
NS(=O)(=O)c1ccc(CNc2ncnc3sccc23)cc1	-3%	0%	16%	-12%
CCOc1ccc(NC(=O)CSc2ncc(-c3ccc(F)cc3)n2Cc2ccco2)cc1	?	0%	16µM*	?
COc1ccc(-c2cc(-c3nnc(COC(=O)CC4CCCC4)o3)c3ccccc3n2)cc1OC	1%	3%	21µM*	?
Cc1nn(-c2ccccc2)c(Cl)c1C(=O)NCCCCNC(=O)c1c(C)nn(-c2ccccc2)c1Cl	9%	0%	16µM*	-3%
CCOC(=O)c1cccc(NC(=O)Cn2c(=O)c3cccn3c3ccccc32)c1	0%	7%	·	12µM*
Cc1cc2c(cc(C(=O)OC(C(=O)NCc3ccco3)C(C)C)n2C)o1 (stereo not given)	-6%	3%	23µM*	?
CCOC(=O)C1CCN(C(=O)c2ccc3c(c2)NC(=O)/C(=C\c2cccc(C)c2)S3)CC1	9%	0%	15µM*	-25%
Cc1ccc(S(=O)(=O)N2CCCc3cc(NC(=O)c4ccccc4Cl)ccc32)cc1	0%	6%	·	·
Cc1ccccc1OCc1n(CC(=O)OC2CC(C)CCC2C(C)C)c2ccccc2[n+]1C (stereo not given)	-13%	-3%	12µM*	18µM*!
Cc1ccc2c(Cl)cc(Cl)c(OCC(=O)Nc3cc(S(=O)(=O)N(C)C)ccc3C)c2n1	-18%	3%	?	15µM*
N#CCCCc1cn(-c2nc3ccccc3s2)nn1	·	0%	·	·
C[C@H](CO)N1C[C@H](C)[C@@H](CN(C)C(=O)Nc2ccc(C(F)(F)F)cc2)Oc2ccc(NS(=O)(=O)c3cn(C)cn3)cc2C1=O	1%	-1%	11%	3%
CCOc1ncccc1C(=O)OCC(=O)Nc1ccc2c(c1)OCCO2	14%	0%	30%	14%
CC(=O)N(C1=C(N)C(=O)c2ccccc2C1=O)c1ccccc1	2%	-4%	18µM*	?
CC(C)(C)/C(O)=C(/C#N)c1nc2ccccc2[nH]1	-15%	0%	23µM*	?
Cc1ccc(CNC(=O)CSCc2nc(-c3ccc(Cl)cc3)oc2C)cc1	-8%	-1%	·	21µM*
Cc1ccc(C(=O)NC2CCN(CC(=O)Nc3ccccc3Cl)CC2)cc1	5%	0%	7%	5%
OCC1CCCCN1CC(O)COC(c1ccc(F)cc1)c1ccc(F)cc1 (stereo not given)	0%	-1%	0%	-18%
Cc1cc(C)cc(NC(=S)Nc2cccc3cnccc23)c1	2%	3%	?	-3%
CCN1C(=O)Nc2cccc3cccc1c23	2%	?	·	8.2µM*
CCc1ccccc1N1C(=O)N(Cc2cc(=O)n3ccccc3n2)c2ccccc2S1(=O)=O	-4%	1%	·	·
Cc1ccc(C(=O)c2coc3cc([N+](=O)[O-])c(O)c([N+](=O)[O-])c23)cc1	21µM*	7%	2%	?
NNc1nc(-c2ccccc2)nc2sc3c(c12)CCCC3	8%	1.4µM*	?	?
CCN(C(=O)Nc1cn(CC(C)C)c(=O)c2ccccc12)c1cc(C)ccc1C	4%	0%	·	?
